TDP1 cell CPT = DT40-hTDP1 cell growth loss with CPT. Potency, µM (series often up to 46.2 µM), for the others: at the highest dose activity change, negative = growth inhibition, usual class: inhibitors. chicken DT40 Tdp1-/-;hTDP1 cells + 20 nM CPT, ATP luminescence, 48 h. 420,000 compounds, 12% hits. AID 686979; note: % is set by controls: 0 for no effect and ±100 for the full control effect; nearly all actives have a fitted effect of over 55% in size
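Cell growth measured by CellTiter-Glo luminescence after a minimum 48 h, 37 C compound exposure with 20 nM CPT in Tdp1-knockout DT40 cells stably expressing hTDP1, seeded 400/well; qHTS titration format.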
HepG2 viability = kills HepG2 cells in TGF-b inhibitor counter-screen; HepG2 CAGA-GFP viability, ATP luminescence, 18 h; Potency, µM (highest dose often 46.1 µM), inactives show top-dose activity change, negative = cytotoxicity, usual class: cytotoxic; 410,000 compounds, 0.76% hits; AID 588856
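HepG2 CAGA-GFP cells (1000/well, DMEM with 1% FBS) received compound, then TGF-beta at 500 pg/mL final, and were incubated 18 hours at 37 degrees C. Viability was read by CellTiter-Glo luminescence. Media-only wells were set as complete cell-killing and DMSO as no toxicity.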
HT1080-NT tox = kills 2HG-producing HT-1080-NT fibrosarcoma cells | Potency, µM (doses to about 46.1 µM), inactives show at the highest dose activity, negative = less viability, actives largely listed as cytotoxic | AID 686970 | 360,000 compounds, 1.6% hits | HT-1080-NT fibrosarcoma viability, CellTiter-Glo ATP luminescence, 48 h;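 note: NT is the 2HG producing partner of a matched IDH1 knockdown line; 0% = DMSO-treated cells and -100% = media-only wells without cells; nearly all actives have a fitted effect of over 55% in size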
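750 cells/well, RPMI + 5% FBS; 2 h settle, compound pin-transfer, 48 h at 37 degrees C. CellTiter-Glo 10 min RT, luminescence. Normalized to DMSO and media-only wells.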
HT1080 IDH1KD tx = toxicity to HT-1080 IDH1 knockdown cells (counter line); 360,000 compounds, 2% hits; Potency, µM (top dose mostly 46.1 µM), without a hit: at the top dose activity, negative = toxicity, most hits filed as cytotoxic; HT-1080 IDH1 knockdown viability, ATP luminescence, 48 h; AID 686971;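 note: 0% = DMSO wells and -100% = cell-free medium wells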
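IDH1KD HT-1080 cells, 750/well, RPMI + 5% FBS; compound pinned after 2 h settling; 48 h, 37 °C; CellTiter-Glo luminescence; % activity normalised to DMSO and no-cell wells; curves fitted, classed by r2 and efficacy.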
TGFb inhibitor = blocks TGF-b signaling; HepG2 CAGA-GFP TGF-b/SMAD3 reporter, GFP fluorescence, 18 h; TGF-beta stimulated, 500 pg/mL final; Potency, µM (highest dose often 46.1 µM), inactives show at the highest dose activity, negative = inhibition, actives largely listed as inhibitors; 410,000 compounds, 1.2% hits; note: % is set by controls: 0 for no effect and ±100 for the full control effect; nearly all actives have a fitted effect of over 65% in size
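Inhibition of TGF-beta-driven CAGA-GFP reporter expression in HEPG2 cells is measured by cellular GFP fluorescence after 18 h stimulation with 500 pg/mL recombinant TGF-beta in 1% FBS medium at 37 degrees C.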
TDP1 cell noCPT = qHTS for Inhibitors of human tyrosyl-DNA phosphodiesterase 1 (TDP1): qHTS in cells in absence of CPT. DT40 Tdp1-/- hTDP1 cells, no CPT, ATP luminescence, 48 h. Potency, µM (top dose mostly 46.2 µM), without a hit: top-dose activity change, negative = growth inhibition, most hits filed as inhibitors. 420,000 compounds, 15% hits. AID 686978, 2013; note: % is set by controls: 0 for no effect and ±100 for the full control effect; nearly all actives have a fitted effect of over 55% in size
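Compound effects on proliferation are scored in DT40 Tdp1-/-;hTDP1 cells in the absence of CPT. ATP levels (CellTiter-Glo luminescence) are recorded after a ≥48 hr, 37 °C incubation.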
* hit, by the source's call; ? = inconclusive; / = not tested or not shown; ! = not confirmed by another sample; [ ] = another dose, or the depositor's remark. An excerpt weighted towards active compounds, which were near 17% of everything screened. Calls come from the whole dose curve; as a rule, active = well fitted curve in the direction sought with a large enough effect; inconclusive = small, poorly fitted or top-dose-only effect, or another doubt; inactive = no such curve, though single readings can be large; an effect the other way counts as inactive or inconclusive. Potency is the fitted concentration of half-maximal effect.

SMILES	TDP1 cell CPT	HepG2 viability	HT1080-NT tox	HT1080 IDH1KD tx	TGFb inhibitor	TDP1 cell noCPT
ON1C2CCCCC2N(O)C1c1ccccc1F (configuration not stated)	-9%	-25%	13%	15%	-2%	2%
Cc1ccc(S(=O)(=O)Cc2ccc(C(=O)N3CCC4(CC3)OCCO4)o2)cc1	-24%	0%	11%	4%	1%	-23%
C[C@]12CC[C@H](N)CC1=CCC1C2CC[C@@]2(C)C1CC[C@@H]2O (some centres not stated)	18µM*	-13%	?	?	-27%	?
COc1ccccc1Cn1c(SCC#N)nc2cc(C(=O)N3CCC4(CC3)OCCO4)ccc2c1=O	0%	0%	-14%	-12%	15%	?
CN(C)CC/C=C1\c2ccccc2Sc2ccc(Cl)cc21	24µM*	-68%	21µM*	?	?	21µM*
COc1ccc(N2CCN(C(=O)C3CCCN(S(=O)(=O)c4ccc5c(c4)CCCN5C(C)=O)C3)CC2)cc1 (configuration not stated)	4.1µM*	-21%	/	/	?	2.3µM*
O=C(Cn1c(=O)oc2cc(S(=O)(=O)N3CCCC3)ccc21)Nc1cccc(C(F)(F)F)c1	13µM*	6%	-16%	-14%	-9%	15µM*
c1ccc(C2(N3CCCC3)CCCCC2)cc1	?	/	/	/	/	19µM*
CCOP(=O)(OCC)C(Cc1ccc(OC)c(OC)c1)N=C(c1ccccc1)c1ccccc1 (configuration not stated)	?	-21%	-11%	-14%	-5%	?
C=CCc1cc(OC)c2c(c1OC)OCO2	12%	/	/	/	/	27%
CCc1cc2c(=O)n(C(C)C(=O)OC3CCCCC3)cnc2s1 (configuration not stated)	?	-20%	2%	-9%	-2%	?
Cc1occc1C(=O)Nc1cccc(-c2nc(CNC(=O)c3cccc(C#CC(C)(C)O)c3)c(C)o2)c1	-4%[9.04 µM]	/	/	/	/	21µM*
O=C1c2ccccc2C(=O)N1SC1CCCCC1	3.7µM*	-36%	-15%	-2%	3%	3.7µM*
COc1ccccc1CN1CCCC2(CCN(C(=O)Oc3ccccc3)CC2)C1	9%	/	/	/	/	-18%
Cc1c(CC(=O)N2C[C@H]3C[C@@H](C2)c2cccc(=O)n2C3)c(=O)oc2cc(O)c(Cl)cc12	24%	2%	8%	10%	12%	7%
COc1ccc(CCNC(=O)c2ccc3c(c2)CCN3S(=O)(=O)c2ccc(C)cc2)cc1OC	21µM*	-18%	/	/	-18%	13µM*
C=CCN1CCC2(C)c3cc(O)ccc3C[C@H]1[C@H]2C	1%	/	/	/	/	-16%
O=C(Cn1nc(-c2ccccc2)ccc1=O)N1CCC2(CC1)OCCO2	-10%	10%	7%	12%	7%	10%
C[C@@H]1O[C@@H](O[C@H]2C[C@@H](O)[C@]3(CO)[C@@H]4C(CC[C@]3(O)C2)[C@@]2(O)CC[C@H](C3COC(=O)C3)[C@@]2(C)C[C@H]4O)[C@H](O)[C@H](O)[C@H]1O (some centres not stated)	-3%	-55%	5.2µM*	1.3µM*	?	?
COc1ccccc1S(=O)(=O)N(C)C[C@@H]1Oc2cc(C#CCC(C)C)ccc2S(=O)(=O)N([C@H](C)CO)C[C@@H]1C	?	-19%	-15%	-26%	?	?
NC(=O)C1(N2CCCCC2)CCN(Cc2ccccc2)CC1	-14%	-3%	-1%	7%	-6%	-14%
COc1ccc(Nc2ncc(C(=O)N3CCC4(CC3)OCCO4)c3ccccc23)cc1	?	7%	11%	2%[9.24 µM]	-13%	?
CC(=O)c1c(O)c(C)c(O)c2c1OC1=Cc3c(c(C)nn3-c3ccccc3)C(=O)C12C (configuration not stated)	23µM*	5%	-3%	1%	-2%	16µM*
COc1cc2c(cc1OC)C(C1c3cc4c(cc3CCN1C)OCO4)OC2=O (configuration not stated)	1%	-40%	20%	3%	13%	5%
COC(=O)C1=C(c2ccc(Cl)c(C(F)(F)F)c2)C[C@@H]2CC[C@H]1N2C(=O)NCCOc1ccccc1	?	-23%	?	-14%	?	16µM*
SMILES	TDP1 cell CPT	HepG2 viability	HT1080-NT tox	HT1080 IDH1KD tx	TGFb inhibitor	TDP1 cell noCPT
COc1ccc(NS(=O)(=O)c2ccc3c(c2)CCCN3C(=O)C2CCC2)cc1OC	2.6µM*	-23%	/	/	-13%	3.7µM*
CN(C(=O)Oc1ccc(Cl)c2cccnc12)c1ccccc1	-15%	4%	16%	19%	-6%	-15%
CCCCOP(=O)(OCCCC)C(Nc1ccc(C(=O)OCC)cc1)c1ccncc1 (configuration not stated)	?	-25%	?	-10%	?	12µM*
CC(=O)N1CCc2cc(S(=O)(=O)N3CCN(c4ccc(C)cc4)C(C)C3)ccc21 (configuration not stated)	23µM*	-19%	/	/	-68%	21µM*
CC(=O)N1CCN(c2ccc(N=Cc3c(O)n(Cc4ccccc4)c(=O)[nH]c3=O)cc2)CC1	?	-3%	16%	14%	9%	?
CC(C)C(=O)N1CCC(CN=Cc2c(O)n(C3CCCCC3)c(=O)n(C3CCCCC3)c2=O)CC1	?	-23%	?	?	-2%	23µM*
CCOC(=O)c1c(C)[nH]c(C)c1S(=O)(=O)NCC(=O)N1CCN(c2cc(Cl)ccc2C)CC1	23µM*	-21%	/	/	?	18µM*
Cc1ccc(Cn2nc(C)c(NC(=O)c3cc(-c4ccc(F)cc4)on3)c2C)cc1	10µM*	-28%	/	/	-12%	7.3µM*
CCN(Cc1ccc(Cl)nc1)/C(=C/[N+](=O)[O-])NC	15%	/	/	/	/	-17%
O=S(=O)(c1ccc(F)cc1)N1CN2CCN(C2)C1	?	1%	0%	1%	-5%	?
Cc1cc(C=C2C(=O)N(C)C(=O)N(C)C2=O)c(C)n1-c1ccccc1	-2%	0%	8%	10%	-9%	3%
CC(=O)O[C@H]1CC[C@@]2(C)C(=CC[C@H]3[C@@H]4CC[C@H](C(C)=O)[C@@]4(C)CC[C@@H]32)C1	?	2%	12%	11%	4%	16µM*!

Screening data as filed in PubChem BioAssay.
